Screening results (PubChem)
Hits are enriched below; roughly 2.5% of the tested compounds scored in any of these assays.
PKA-R1A activ = activators of PKA-R1A holoenzyme, primary screen, biochemical, fluorescence polarization, Cy5-IP20, bovine R1A, mouse PKAc. PKA-R1A dissociation; scaled: DMSO 0%, 113 µM cGMP 100%. activation, % at 11.4 µM. 340,000 tested, 0.083% active. cAMP-dependent protein kinase type I-alpha regulatory subunit (Bos taurus) + …;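 active = percent activation above the mean of all tested compounds plus 3 SD, cut at about 19% in these data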;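 note: higher means more PKAc released from R1A so a rise in polarization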
PKA-R2B act = activators of PKA-R2B holoenzyme, primary screen, biochemical, fluorescence polarization, Cy5-IP20, human. cAMP-dependent protein kinase catalytic subunit beta (Homo sapiens) + cAMP-dependent …. PKA-R2B holoenzyme dissociation; R2B truncated from residue 108, S112A mutant; 0% DMSO only, 100% 113 µM cGMP. activation, % at 11.4 µM. 340,000 tested, 0.079% active. AID 504700, 2011;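 active = activation above a cutoff set at the mean over all compounds plus 3 SD, cut at about 18% in these data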;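 note: higher means more holoenzyme dissociation and a rise in polarization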
CHT block = inhibitors of human choline transporter CHT; 310,000 tested, 0.86% active; B-score at 10 µM; CHT-expressing cells, membrane potential dye, choline response; stronger effect = lower value; High affinity choline transporter 1 (Homo sapiens), Q9GZV3;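 active = B-score over 3 SD under the library average, and starting fluorescence ratio not unusually high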;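 note: choline stimulus applied at its EC90 after an EC20 pre-addition; B-score computed on integrated fluorescence ratio after choline addition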
Target sequence (Q9GZV3 whole entry, looked up): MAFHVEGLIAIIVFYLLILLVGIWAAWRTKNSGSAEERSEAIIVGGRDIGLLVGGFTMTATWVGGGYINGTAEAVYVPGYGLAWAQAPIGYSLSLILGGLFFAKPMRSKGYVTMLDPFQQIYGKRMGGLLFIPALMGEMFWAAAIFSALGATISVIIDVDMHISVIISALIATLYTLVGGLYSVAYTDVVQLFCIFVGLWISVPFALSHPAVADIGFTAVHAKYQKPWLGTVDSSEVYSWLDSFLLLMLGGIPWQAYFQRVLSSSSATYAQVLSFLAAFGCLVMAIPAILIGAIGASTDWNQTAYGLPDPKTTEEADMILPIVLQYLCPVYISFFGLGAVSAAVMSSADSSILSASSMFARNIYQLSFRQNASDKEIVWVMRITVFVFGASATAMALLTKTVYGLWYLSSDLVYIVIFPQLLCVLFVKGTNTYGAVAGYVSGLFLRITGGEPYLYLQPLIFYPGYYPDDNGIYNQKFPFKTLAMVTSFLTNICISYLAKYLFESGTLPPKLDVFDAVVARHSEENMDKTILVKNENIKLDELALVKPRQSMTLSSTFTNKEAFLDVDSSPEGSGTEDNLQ
TMEM16A inh = TMEM16A chloride channel inhibitors, primary screen, cell-based, HTS; AID 588511, 2011; HEK293 TMEM16A/YFP iodide influx fluorescence, ionomycin; 310,000 tested, 1.2% active; normalized B-score (activity score, 25-100; higher = stronger inhibition) at 10 µM;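 active = ratio plate-corrected score three or more library SD toward inhibition, starting fluorescence score within five deviations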;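 note: score derived from kinetic fluorescence span divided by baseline fluorescence per well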
CHT PAM = CHT positive allosteric modulators, primary screen, cell-based, membrane potential dye, choline EC20 | 310,000 tested, 0.49% active | B-score at 10 µM | CHT-expressing cells; stronger effect = higher value; LV-AA mutant CHT in HEK293 cells;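 active = initial fluorescence not abnormally high and integrated response B-score, plate-corrected, over 3 SD above library mean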
ANO1 activ = TMEM16A chloride channel activators or potentiators, primary screen, cell-based, HTS. Anoctamin-1 (Mus musculus), Q8BHY3. HEK293 TMEM16A/YFP-H148Q/I152L, iodide quench fluorescence; stronger effect = lower value. B-score at 10 µM. 340,000 tested, 0.3% active. AID 623877, 2012;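 active = fluorescence-ratio B-score plate-corrected deviation score at least 3 library SD below zero, with starting fluorescence score within 5 deviations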;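 note: channel opened by trigger with iodide after compound preincubation; score built on the fluorescence ratio of max minus min over baseline; more negative score means more quench and so TMEM16A activation or potentiation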
TMEM16A reconf = TMEM16A chloride channel inhibitors, confirmation, cell-based, re-confirmation. shares compounds with TMEM16A inh. HEK293 TMEM16A/YFP-H148Q, iodide quench fluorescence; ionomycin added to raise cell calcium. inhibition, % at 10 µM. 2,300 tested, 39% active. AID 652189, 2013;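 active = mean duplicate percent inhibition, scaled so buffer wells are 0 and the reference blocker 100, over three buffer SD above buffer mean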
HEK293 Ca mobil = calcium mobilization in TMEM16A/YFP HEK293 cells, confirmation, counter-screen for TMEM16A inhibitor project. AID 652231, 2013. Fluo4 calcium mobilization. calcium response (% of ionomycin), % at 10 µM. shares compounds with TMEM16A inh. 2,300 tested, 2% active;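 active = duplicate-averaged calcium signal over 20% of the ionomycin maximum, relative to buffer baseline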;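 note: each well's signal is peak minus trough fluorescence divided by its pre-addition baseline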
Parental YFP cnt = iodide YFP quench changes in parental YFP-HEK293, counter-screen for TMEM16A inhibitor project, cell-based; shares compounds with TMEM16A inh; YFP ratio F(max-min)/F0 at 10 µM; 2,300 tested, under 10 active; ionomycin; AID 652233, 2013;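 active = yellow fluorescent protein signal ratio exceeding the buffer control mean by over 5 SD of those controls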;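 note: ratio is mean of duplicate wells from kinetic YFP trace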
ClC-1 rat inh = ClC-1 chloride channel inhibition, selectivity assay for TMEM16A inhibitor project, cell-based, voltage-dependent ClC-1 | shares compounds with TMEM16A inh | CHO ClC-1-YFP, iodide influx fluorescence quench; iodide control reads 0, buffer control 100 | ratio percent, % at 10 µM | 2,300 tested, under 10 active | AID 652236, 2013;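 active = duplicate-mean ratio percent above the mean of iodide-only control wells, which defines zero, plus 5 of their SD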;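 note: higher percent means stronger block of ClC-1 iodide influx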
Hits are given with their value; i = inactive; nt = no result given.

SMILES	PKA-R1A activ	PKA-R2B act	CHT block	TMEM16A inh	CHT PAM	ANO1 activ	TMEM16A reconf	HEK293 Ca mobil	Parental YFP cnt	ClC-1 rat inh
COc1cc(CN2CCC(n3nccc3NC(=O)CCCc3ccccc3)CC2)ccc1F	i	i	i	25	i	i	16.5%	i	i	i
O=S(=O)(NCc1ccncc1)c1ccc(Br)s1	i	i	i	100	i	i	i	i	i	i
CCC(C)(C)C(=O)Nc1ncc(S(=O)(=O)c2ccc([N+](=O)[O-])cc2)s1	i	i	i	25	i	i	28%	i	i	i
CCOc1ccc(NS(=O)(=O)c2ccc(NC(=S)NC(=O)CC(C)C)cc2)cc1	i	i	i	100	i	i	38%	i	i	i
COc1cccc(CN(C)CC(=O)NC(=O)NCc2ccccc2)c1	i	i	i	i	i	i	nt	nt	nt	nt
COc1ccc2oc3cc(C)[n+]([O-])c(-c4ccc(Br)cc4)c3c2c1	i	i	i	25	i	i	22%	i	i	i
Nc1nc2c(s1)CCc1c-2cnn1-c1ccccc1	i	i	i	i	i	i	nt	nt	nt	nt
O=C1C(SCCO)=C(SCCO)C(=O)c2ccccc21	i	i	i	100	i	i	40%	i	i	i
Cc1ccc([C@@H]2[C@@H]3C(=O)N(C)C(=O)[C@@H]3[C@@H]3C(=O)Nc4ccccc4C(=O)N23)cc1	i	i	i	i	i	i	nt	nt	nt	nt
CCc1c(C(=O)Nc2nnc(C3CC3)s2)csc1C	i	i	i	100	i	i	i	i	i	i
CCOC(=O)c1ccc2c(c1)N(CC(=O)N1CCCCC1)C(=O)C(C)(C)O2	i	i	i	100	i	i	i	i	i	i
CN(C(=O)COC(=O)C1CCN(S(=O)(=O)c2ccc3c(c2)OCCO3)CC1)C1CCS(=O)(=O)C1 (configuration not stated)	i	i	i	i	i	i	nt	nt	nt	nt
COc1ccc(S(=O)(=O)N(C)C[C@H]2Oc3ccc(NC(=O)Nc4ccc5c(c4)OCO5)cc3C(=O)N([C@H](C)CO)C[C@@H]2C)cc1	i	i	nt	nt	nt	i	nt	nt	nt	nt
CCCCSc1ccc2nc(-c3ccc(C#N)cc3)cn2c1	i	i	i	100	i	i	16.0%	i	i	i
O=C(Nc1ccccc1)Nc1ccc(Cl)c(S(=O)(=O)N2CCOCC2)c1	i	i	i	100	i	i	28%	i	i	i
CC(C)[C@H](CO)N(Cc1cccc(F)c1)c1nc(Nc2cccc(Cl)c2)c2ncn(C(C)C)c2n1	i	i	i	i	i	i	nt	nt	nt	nt
CC(Sc1nc2ccccc2s1)C(=O)c1c(N)n(C)c(=O)n(C)c1=O (configuration not stated)	i	i	i	100	i	i	i	i	i	i
CCCOc1ccc(-c2c(C(=O)N/N=C/c3ccc(OCC)cc3)nnn2-c2nonc2N)cc1	i	i	i	i	i	i	nt	nt	nt	nt
CCc1ccc(C2CC(=O)N3CN(c4ccccc4)CSC3=C2C#N)cc1 (configuration not stated)	i	i	i	i	i	i	nt	nt	nt	nt
COc1ccc(CN2C(=O)[C@@H]3Cc4c([nH]c5ccccc45)C(C)(C)N3C2=O)cc1	i	i	i	i	i	i	nt	nt	nt	nt
CCC1Sc2ccccc2N(CC(=O)NCCC2=CCCCC2)C1=O (configuration not stated)	i	i	i	i	i	i	i	i	i	i
CN(C)S(=O)(=O)c1cccc(COC(=O)c2cccnc2Cl)c1	i	i	i	25	i	i	i	i	i	i
S=C(NCCc1ccc(Cl)cc1)Nc1ccc(Cl)cc1Cl	i	i	i	25	i	i	i	i	i	i
COc1ccc(NC(=S)Nc2cccc([N+](=O)[O-])c2)cc1	i	i	i	i	i	i	nt	nt	nt	nt
CC(C)CN(C(=O)COc1ccccc1C(=O)NCc1ccccc1)C1CCS(=O)(=O)C1 (configuration not stated)	i	i	nt	nt	nt	nt	nt	nt	nt	nt
SMILES	PKA-R1A activ	PKA-R2B act	CHT block	TMEM16A inh	CHT PAM	ANO1 activ	TMEM16A reconf	HEK293 Ca mobil	Parental YFP cnt	ClC-1 rat inh
NS(=O)(=O)c1ccc(NCc2ccccc2OCc2ccc(F)cc2)cc1	i	i	i	100	i	i	i	i	i	i
Cn1c(C(=O)NCCCN2CCOCC2)cc2c(=O)n(C)c3ccccc3c21	i	i	i	i	i	i	nt	nt	nt	nt
CC(C)c1ccc(NC(=O)CSc2n[nH]c(=O)n2Cc2ccco2)cc1	nt	nt	i	25	i	i	20%	i	i	i
Cc1ccc(S(=O)(=O)N(CCC(=O)NCc2ccc(S(N)(=O)=O)cc2)c2ccccc2)cc1	i	i	nt	nt	nt	i	nt	nt	nt	nt
CCN(C(=O)COC(=O)c1ccccc1Cc1ccccc1)C1CCS(=O)(=O)C1 (configuration not stated)	i	i	i	i	i	i	nt	nt	nt	nt
C[C@@H]1CCC(=O)N(CC[C@H](Oc2ccccc2)c2ccccc2)CC1	i	i	i	i	i	i	nt	nt	nt	nt
CCCCC[C@@H]1C=C(C(=O)O)[C@H](c2ccc(Br)cc2)N1S(=O)(=O)c1ccc(C)cc1	i	i	nt	nt	nt	nt	nt	nt	nt	nt
O=C(CCCC1=NS(=O)(=O)c2ccccc2N1)N1CCN(c2ccc(Cl)cc2)CC1	i	i	i	i	i	i	nt	nt	nt	nt
CC(C)CN(CC(C)C)S(=O)(=O)N1CCC(C(=O)NCc2ccc3c(c2)OCO3)CC1	i	i	i	i	i	i	nt	nt	nt	nt
CC(C)CC(=O)Nc1nnc(CSCc2ccc(F)cc2)s1	i	i	i	i	i	i	nt	nt	nt	nt
Cc1c(C=Nc2ccc(S(=O)(=O)N(C)C)cc2)c(O)[nH]c(=O)c1C#N	i	i	i	i	i	i	nt	nt	nt	nt
CCN(CC)S(=O)(=O)c1ccc(-c2nnc(SCC(=O)Nc3cc(OC)cc(OC)c3)o2)cc1	i	i	i	100	i	i	i	i	i	i
